# Target: PRUNE
# Test: pooled miR-30 sensor sort-seq; sequence = guide strand
# Details: shRNA
row,Sequence,sensor-assay potency score (higher = more potent)
1,TTTCTCTCTAGCTTGAGGCAGG,-0.511
2,TTTATGAGAACAGTATACCAGA,-0.563
3,TTAAATAATAAAATGTGTCTGA,-0.11
4,TAGAGGTCGGGACTCCTGCAGA,-0.699
5,TTCCTTGTCCACTTGCTCCCTG,0.334
6,TAATAGTATAACAAAATGCAAA,-1.31

# Target: PSD4
# Test: as above
# Details: shRNA
row,Sequence,sensor-assay potency score (higher = more potent)
1,TCACTCTTTACTTCCTCGCCTG,-0.455
2,TAGCTAGCTTGTCTCCAGCTGG,-0.572
3,TTAAGCAGCATGATTGCACATG,-0.729
4,TTTTCTTCAAGGAACTTGGCTG,-0.084
5,TTTCCCTTGGGCACTCTCCTGG,-0.299
6,TTACCTCTCTATCCTCTCCAGT,-0.76
7,TCTTCTTGCCGTCTGCATCTTG,-0.456
8,AAGGTGTGGAACATCTTCCAGC,-0.755
9,TTGCGCTTCACCTTGGCCGTGG,0.0843
10,TAAGGTGTGGAACATCTTCCAG,-1.04
11,TGCACGTAGGTCTCGTAGCGGG,-1.25

# Reference: the OligoGym collection
